Laboratory results taken from PubChem BioAssay (NCI).
About 83,000 compounds went through this panel and 20% of them were active in at least one assay; those are over-represented in the sample as a whole.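 A percent growth of 40 corresponds to 60% growth inhibition; 0 means no net growth; -100 means all cells died. Active threshold: below 10.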 Unmarked numbers belong to inactive results. The source made the active and inactive calls.

Legend:
Assay in all cases: NCI-60 one-dose screen, 48 h (100 = growth as untreated, 0 = no growth, -100 = all killed)
NCI-H23 lung = settings: 10 µM unless noted
NCI-H226 lung = settings: 10 µM unless noted
NCI-H322M lung = settings: 10 µM unless noted
NCI-H460 lung = settings: 10 µM unless noted
HOP-92 NSCLC = settings: 10 µM
NCI-H522 lung = settings: 10 µM
A549/ATCC NSCLC = settings: 10 µM unless noted
786-0 renal = settings: 10 µM unless noted
COLO 205 colon = settings: 10 µM unless noted
DU-145 prostate = settings: 10 µM unless noted
K-562 leukemia = settings: 10 µM unless noted
MALME-3M melanoma = settings: 10 µM unless noted
MDA-MB-231 breast = settings: 10 µM unless noted
RXF 393 renal = settings: 10 µM unless noted
SF-268 CNS = settings: 10 µM unless noted
SF-295 CNS = settings: 10 µM unless noted
SF-539 CNS = settings: 10 µM unless noted
UACC-257 melanoma = settings: 10 µM unless noted
M14 melanoma = settings: 10 µM unless noted

Structure (SMILES)	growth (NCI-H23 lung)	growth (NCI-H226 lung)	growth (NCI-H322M lung)	growth (NCI-H460 lung)	growth (HOP-92 NSCLC)	growth (NCI-H522 lung)	growth (A549/ATCC NSCLC)	growth (786-0 renal)	growth (COLO 205 colon)	growth (DU-145 prostate)	growth (K-562 leukemia)	growth (MALME-3M melanoma)	growth (MDA-MB-231 breast)	growth (RXF 393 renal)	growth (SF-268 CNS)	growth (SF-295 CNS)	growth (SF-539 CNS)	growth (UACC-257 melanoma)	growth (M14 melanoma)
CC(=O)c1cc(Nc2cc(C)nc(N)n2)cc(C(C)=O)c1	83.2%	101%	107%	104%	71.9%	99.8%	116%	95.3%	117%	91.3%	81.3%	45.3%	106%	108%	99.8%	114%	91.2%	103%	–
COC(=O)c1ccc2[nH]c(O)c(C(=Nc3ccc(N(C)C(=O)CN4CCN(C)CC4)cc3)c3cccc(OC)c3)c2c1	7.62% (active)	32.4%	21.8%	7.31% (active)	48.3%	12.1%	9.85% (active)	10.4%	-55.8% (active)	8.57% (active)	3.85% (active)	-16.3% (active)	13.1%	-55.7% (active)	6.71% (active)	29.9%	-11.2% (active)	31.8%	8.85% (active)
COc1cc2c(/C=C3\C(=O)Nc4ccc(Br)cc43)c(Cl)n(C)c2cc1C	20.6%	45.1%	17.2%	8.86% (active)	-4.95% (active)	-3.92% (active)	24%	-17.3% (active)	6.03% (active)	17.5%	6.73% (active)	21.9%	7.42% (active)	-23.9% (active)	29.6%	9.82% (active)	7.51% (active)	28.8%	–
COc1cccc2c1n([O-])c1cccc(OC)c1[n+]2=O	58.8%	97.8%	107%	47.8%	94.3%	53.5%	70.6%	84.2%	97.6%	60.9%	37.6%	89.2%	95.7%	-35.3% (active)	62%	120%	68.4%	71%	96%
CCC(CCCN1C(=O)c2ccccc2C1=O)Nc1cc(OC)cc2c(C)ccnc12 (configuration not stated)	117%	88.2%	104%	114%	72.4%	91.8%	103%	95.9%	104%	86.7%	72.4%	111%	81.1%	-10.2% (active)	113%	93.3%	76.5%	88.6%	–
Cc1nn(-c2ccccc2)c(N)c1N=C1NC(=O)/C(=C/c2ccc(Cl)cc2)S1	78.2%	83.5%	81.8%	92.6%	79.9%	87.1%	80.6%	94.7%	88.4%	86.9%	73.2%	87.4%	105%	109%	83.7%	86.5%	81%	105%	–
c1ccc(C(=NNc2nc3ccccc3o2)c2ccccn2)nc1	10.8%	-2.97% (active)	13.3%	3.05% (active)	34.4%	20.9%	6.29% (active)	6.88% (active)	18%	20.3%	10.9%	19.5%	29.7%	16.4%	7.72% (active)	0.423% (active)	2.62% (active)	-1.59% (active)	-4.91% (active)
O=C(Nc1ccc(Cl)cn1)C1(c2ccccc2)CCCCC1	114%	103%	119%	102%	60.7%	140%	110%	97.5%	103%	86.5%	67.1%	112%	87.7%	-1.25% (active)	108%	110%	96.7%	109%	–
